Results from PubChem BioAssay.
Calls of active or inactive are those of the source.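 The calls were made as follows, unless noted: active = inhibition of the reporter signal at or above 50%; inactive = inhibition below 50%.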

Legend:
[1] = inhibitors of TNFa-induced NFkB p65 translocation, primary screen, imaging, HUVEC, MLSMR starter and 10KST1 sets (AID 438;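 active = inhibition above 20% together with a positive visual image hit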;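 also: compound added about 3h40 before a 20 min TNFalpha stimulation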;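 as to inhibition: signal is the nuclear over cytoplasmic p65 intensity ratio per well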); details: HUVEC TNFa-induced p65 nuclear translocation; cell count: measured here: nuclei count (cytotoxicity indicator), at 2.08 µM; inhibition: at 2 µM, stronger effect = higher value, 0% TNFa-plus-vehicle, 100% no-TNFa wells
[2] = inhibitors of mutant huntingtin aggregation, primary screen, imaging, exon1htt(103Q)mCFP cells, high-content imaging (AID 483;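 active = visual image review flags a hit and inhibition of aggregation exceeds 20%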;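 also: compound exposure lasted 3 days before fixation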;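 as to nuclei count: percent of the per-plate median nuclei count of sample wells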); details: exon1htt(103Q)mCFP cell line, aggregate imaging, at 2 µM; inhibition of aggregation: stronger effect = higher value; nuclei count: measured here: cell count, toxicity
[3] = inhibitors of E-selectin induction by TNFa, primary screen, imaging, HUVEC, immunofluorescence, MLSMR starter and 10KST1 sets (AID 487;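 active = visually confirmed hit in the image check and inhibition above 20%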;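 as to inhibition: signal is fraction of cell area covered by stained E-selectin grains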;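 as to nuclei count: 100% = median nuclei count of all wells on the same plate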); details: HUVEC TNFalpha-induced E-selectin immunofluorescence imaging, at 2 µM; inhibition: stronger effect = higher value; nuclei count: measured here: cell number, toxicity
[4] = target: Voltage-gated potassium channel subunit beta-2 (Rattus norvegicus) (UniProt P62483); assay: KvBeta enzyme negative modulators, primary screen, biochemical, NADPH fluorescence (AID 622;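 active = fluorescence slope higher than the sample average by over 3 SD, cut at about -0.22 in these data, passing the limit was not always enough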;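 also: slope of raw intensity against log time taken from 70 to 1610 s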); details: recombinant KvBeta, 4-cyanobenzaldehyde reduction, at 10 µM, stronger effect = higher value
[5] = target: Voltage-gated potassium channel subunit beta-2 (Rattus norvegicus) (UniProt P62483); assay: KvBeta positive modulators, primary screen, biochemical, NADPH fluorescence (AID 623;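 active = NADPH fluorescence slope more negative than the mean of all samples by about 3 SD, 99.7% confidence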;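 also: fluorescence intensity change per second fitted from 20 to 320 s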); details: Recombinant KvBeta, NADPH fluorescence decrease slope, 10 min; at 10 µM; stronger effect = lower value
[6] = target: Alpha-2C adrenergic receptor (Homo sapiens) (UniProt P18825); assay: modulators of alpha2C/GIRK thallium flux, primary screen, cell-based, HEK293 alpha2C/GIRK1/2 (AID 624;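 active = fluorescence slope after compound addition differing from the mean of all screened samples at 99.7% confidence, in either direction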;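 also: slope of fluorescence ratio to pre-addition baseline per second over 15 to 24 s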); details: thallium flux BTC fluorescence, at 10 µM, actives lie on both sides
[7] = inhibitors of Sendai virus-induced IRF3 signaling, primary screen, TLR/RLR signaling modifier project, cell-based, Sendai virus stimulus, luciferase, 10K MLSCN set (AID 602276;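 active = inhibition at or above 50% at 10 µM; inactive = inhibition below 50%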;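 also: firefly luciferase from ISG56 promoter only with Renilla not read in this screen; 0% = Sendai virus plus DMSO and 100% = medium plus DMSO without virus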); details: HEK293 RL24 IRF3 luciferase reporter, at 10 µM, stronger effect = higher value
[8] = inhibitors of poly I:C-induced TLR3 signaling, primary screen, cell-based, poly I:C stimulus, luciferase, 10K MLSCN set (AID 602277); details: HEK293-TLR3 RL24 IRF3 luciferase reporter, at 10 µM, stronger effect = higher value

Alpha-2C adrenergic receptor (Homo sapiens), sequence (P18825 whole entry, looked up): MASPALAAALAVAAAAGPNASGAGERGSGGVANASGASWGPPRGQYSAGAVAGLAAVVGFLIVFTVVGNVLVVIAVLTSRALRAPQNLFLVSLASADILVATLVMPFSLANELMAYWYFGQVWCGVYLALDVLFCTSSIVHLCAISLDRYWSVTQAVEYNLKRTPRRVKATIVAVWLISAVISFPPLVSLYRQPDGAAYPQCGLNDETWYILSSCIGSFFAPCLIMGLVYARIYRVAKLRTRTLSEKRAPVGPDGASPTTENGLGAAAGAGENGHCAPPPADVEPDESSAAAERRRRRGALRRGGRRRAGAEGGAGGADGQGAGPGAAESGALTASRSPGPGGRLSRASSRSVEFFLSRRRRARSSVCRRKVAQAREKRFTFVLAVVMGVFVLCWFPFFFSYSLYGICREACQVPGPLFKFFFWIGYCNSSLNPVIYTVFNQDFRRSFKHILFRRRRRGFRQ
Voltage-gated potassium channel subunit beta-2 (Rattus norvegicus), sequence (P62483 whole entry, looked up): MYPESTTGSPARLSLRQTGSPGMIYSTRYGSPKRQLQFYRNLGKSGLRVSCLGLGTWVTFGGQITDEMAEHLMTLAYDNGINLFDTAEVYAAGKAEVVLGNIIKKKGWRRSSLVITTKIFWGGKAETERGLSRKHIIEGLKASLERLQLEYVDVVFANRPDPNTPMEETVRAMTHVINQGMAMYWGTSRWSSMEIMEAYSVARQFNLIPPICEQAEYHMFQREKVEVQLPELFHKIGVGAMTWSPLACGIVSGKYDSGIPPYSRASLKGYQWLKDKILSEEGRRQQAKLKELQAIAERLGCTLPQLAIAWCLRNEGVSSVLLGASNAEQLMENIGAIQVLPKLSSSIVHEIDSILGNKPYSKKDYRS

| SMILES | cell count [1] | inhibition [1] | inhibition of aggregation [2] | nuclei count [2] [%] | inhibition [3] | nuclei count [3] [%] | fluorescence slope [4] | NADPH fluorescence slope [5] | slope [6] | inhibition [7] | inhibition [8] |
| --- | --- | --- | --- | --- | --- | --- | --- | --- | --- | --- | --- |
| Cc1cccc(N2CCN(Cc3c(C)n(C)n(-c4ccccc4)c3=O)CC2)c1C | 451 | 0.5% (inactive) | 9.8% (inactive) | 92.6 | -29.6% (inactive) | 124 | -0.465 (inactive) | 5.9e-05 (inactive) | 0.00748 (inactive) | 13.4% (inactive) | 18.5% (inactive) |
| COc1cccc(C(=O)n2cnnc2N)c1OC | 391 | -2.4% (inactive) | 1% (inactive) | 109 | 41.5% (inactive) | 102 | -0.382 (inactive) | 8e-06 (inactive) | 0.00713 (inactive) | 16.3% (inactive) | 21.1% (inactive) |
| COc1ccc(OC)c(C(=O)c2ccc(C(=O)O)cc2)c1 | 415 | 10.6% (inactive) | -5.3% (inactive) | 100 | -71.4% (inactive) | 110 | -0.508 (inactive) | -2.9e-05 (inactive) | 0.00489 (inactive) | 16.7% (inactive) | 18.4% (inactive) |
| O=C(CCCN1C(=O)c2ccccc2C1=O)NCc1cccnc1 | 709 | -7.1% (inactive) | -4.8% (inactive) | 102 | -120% (inactive) | 134 | -0.42 (inactive) | -2.4e-06 (inactive) | 0.00753 (inactive) | 8.03% (inactive) | 8.47% (inactive) |
| Cc1c(NC(=O)c2nn(C)c(=O)c3ccccc23)c(=O)n(-c2ccccc2)n1C | 426 | 4.2% (inactive) | -1.2% (inactive) | 98.9 | -56.3% (inactive) | 136 | -0.496 (inactive) | -1.3e-05 (inactive) | 0.00499 (inactive) | 0.784% (inactive) | -0.356% (inactive) |
| O=S1(=O)C=C(Sc2nnc(-c3ccccc3)o2)c2ccccc21 | 237 | 7.4% (inactive) | 0.8% (inactive) | 93.4 | -55.3% (inactive) | 109 | -0.479 (inactive) | -5.2e-05 (inactive) | 0.00503 (inactive) | 12.3% (inactive) | 66.1% (active) |
| COC(=O)CCCCC(=O)C1C(=O)CC(C)(C)C(C(=O)OC)C1=O (stereo not drawn) | 431 | -0.3% (inactive) | -13.3% (inactive) | 96.5 | -1.3% (inactive) | 121 | -0.49 (inactive) | 4.5e-05 (inactive) | 0.00358 (inactive) | -9.68% (inactive) | 3.35% (inactive) |
| COc1ccccc1C(=O)NC(C)C(c1cccs1)N1CCN(C)CC1 (stereo not drawn) | 547 | -1.6% (inactive) | 0.7% (inactive) | 106 | -38.9% (inactive) | 114 | -0.394 (inactive) | 1.2e-06 (inactive) | 0.00389 (inactive) | -13.5% (inactive) | -8.87% (inactive) |
| CCCN(CCC)C(=O)C1CCN(c2cc(C)nc3c(-c4ccc(OC)c(OC)c4)c(C)nn23)CC1 | 651 | 6.6% (inactive) | -2.4% (inactive) | 91.7 | -68.7% (inactive) | 124 | -0.492 (inactive) | -2.2e-05 (inactive) | 0.00708 (inactive) | 4.7% (inactive) | 7.43% (inactive) |
| Cn1c(=O)c2c(nc(NCc3ccco3)n2C/C=C/c2ccccc2)n(C)c1=O | 256 | 8.8% (inactive) | 6.1% (inactive) | 99.5 | -65.5% (inactive) | 118 | -0.637 (inactive) | 3.3e-05 (inactive) | 0.00629 (inactive) | 14.8% (inactive) | 18.9% (inactive) |
| O=S1(=O)CCC(N=Cc2cc(Br)ccc2O)C1 (stereo not drawn) | 500 | -13.1% (inactive) | 32.5% (inactive) | 76.6 | 18% (inactive) | 97.7 | -0.498 (inactive) | -4e-05 (inactive) | 0.0045 (inactive) | 17.3% (inactive) | 22.5% (inactive) |
| N#Cc1c(N2CCCC2)nc(N)c2c(N)nc(N3CCCC3)cc12 | 581 | -9.2% (inactive) | -6.2% (inactive) | 84.2 | -144% (inactive) | 160 | -0.0789 (active) | 1.7e-06 (inactive) | 0.0051 (inactive) | -6.36% (inactive) | 2.26% (inactive) |
| Nc1ccc(-n2c(N)c(C(=O)NCc3ccc4c(c3)OCO4)c3nc4ccccc4nc32)cc1 | 334 | -17.4% (inactive) | 16.7% (inactive) | 93.9 | -16.4% (inactive) | 117 | -0.476 (inactive) | -3e-05 (inactive) | 0.00435 (inactive) | 20.1% (inactive) | 3.26% (inactive) |
| Cc1cc2ncc(-c3ccc(Cl)cc3)c(N)n2n1 | 930 | -1.7% (inactive) | -6% (inactive) | 129 | -36.3% (inactive) | 125 | -0.583 (inactive) | 2.1e-05 (inactive) | 0.00574 (inactive) | -34% (inactive) | -158% (inactive) |
| CCCNC(=O)C1CCN(S(=O)(=O)c2ccc3nc4c(c(C(=O)O)c3c2)CCCCC4)CC1 | 637 | 1.3% (inactive) | -1.8% (inactive) | 119 | -26.6% (inactive) | 118 | -0.531 (inactive) | 2e-05 (inactive) | 0.00704 (inactive) | 8.11% (inactive) | 12.8% (inactive) |
| Cc1cc(C(F)F)n2nc(C(=O)Nc3ccc(S(=O)(=O)N4CCCCCC4)cc3)nc2n1 | 602 | -6.2% (inactive) | 9.9% (inactive) | 85.5 | -59.4% (inactive) | 96.2 | -0.566 (inactive) | 2.4e-05 (inactive) | 0.00419 (inactive) | 17.7% (inactive) | 22.1% (inactive) |
| Cc1ccc(C(=O)OCC(=O)Nc2ccc3c(c2)OCO3)o1 | 429 | 14.6% (inactive) | 17.6% (inactive) | 99.5 | 8.1% (inactive) | 112 | -0.595 (inactive) | -5.5e-05 (inactive) | 0.00785 (inactive) | -15.7% (inactive) | -12.9% (inactive) |
| CCOC(=O)CN1CC23C=CC(O2)C(C(=O)NCc2ccc(F)cc2)C3C1=O (stereo not drawn) | 572 | -2% (inactive) | 15.7% (inactive) | 106 | -142% (inactive) | 131 | -0.589 (inactive) | -1.1e-05 (inactive) | 0.00638 (inactive) | 14% (inactive) | 27.7% (inactive) |
| O=C(c1csc2ccccc12)N1CCCCCC1 | 359 | 5.6% (inactive) | 13.8% (inactive) | 100 | -16.8% (inactive) | 106 | -0.512 (inactive) | 8.9e-06 (inactive) | 0.0038 (inactive) | 7.71% (inactive) | 5.9% (inactive) |
| CC(C)(C)c1nc(CN2CCOCC2)ccc1O | 580 | -17% (inactive) | 21.1% (inactive) | 104 | -58.3% (inactive) | 109 | -0.401 (inactive) | -4.4e-05 (inactive) | 0.0093 (inactive) | 10.4% (inactive) | 29.3% (inactive) |
| COc1ccc(NC(C)=O)cc1NC(=O)CN1CCN(c2ccccn2)CC1 | 573 | -7% (inactive) | -1.2% (inactive) | 104 | -35.2% (inactive) | 74.8 | -0.526 (inactive) | -1.4e-05 (inactive) | 0.00596 (inactive) | -3.99% (inactive) | 0.164% (inactive) |
| COc1cc(NC(=O)CC(C)C)ccc1NC(=O)c1ccco1 | 612 | -6% (inactive) | 10.4% (inactive) | 93.3 | 44.4% (inactive) | 47.6 | -0.605 (inactive) | 1e-05 (inactive) | 0.00539 (inactive) | -64.3% (inactive) | -135% (inactive) |
| COc1ccccc1-c1nnc(SCC(=O)N2CC(C)CC(C)C2)o1 (stereo not drawn) | 351 | 11.1% (inactive) | -3.7% (inactive) | 112 | 28% (inactive) | 94.8 | -0.411 (inactive) | -5.2e-05 (inactive) | 0.00365 (inactive) | 21.4% (inactive) | 29.2% (inactive) |
| Cc1ccc(S(=O)(=O)NCCNC(=O)C2CCCNC2=O)cc1 (stereo not drawn) | 440 | -0.4% (inactive) | -9.8% (inactive) | 97.5 | -14.7% (inactive) | 121 | -0.584 (inactive) | -7e-05 (inactive) | 0.00341 (inactive) | 16.4% (inactive) | 12.2% (inactive) |
| COc1ccc(C2C=C(c3ccccc3)Nc3ncnn32)cc1 (stereo not drawn) | 558 | -20.9% (inactive) | -12.6% (inactive) | 105 | -15.1% (inactive) | 110 | -0.0904 (active) | 4.2e-06 (inactive) | 0.00603 (inactive) | 5.64% (inactive) | -14.5% (inactive) |
| O=C1NC(c2ccco2)Nc2ccccc21 (stereo not drawn) | 694 | -50% (inactive) | -23.8% (inactive) | 102 | -84.8% (inactive) | 107 | -0.344 (inactive) | 1.4e-05 (inactive) | 0.00562 (inactive) | -17.2% (inactive) | 99.3% (active) |
| O=C(C1CCCO1)N1CCc2ccccc21 (stereo not drawn) | 445 | 6% (inactive) | -16.9% (inactive) | 108 | -32.9% (inactive) | 108 | -0.404 (inactive) | 5.9e-05 (inactive) | 0.00647 (inactive) | 9.45% (inactive) | 36.8% (inactive) |
| O=C(N1CCN(c2ccccc2F)CC1)C12CC3CC(CC(C3)C1)C2 | 242 | 3.4% (inactive) | -2.5% (inactive) | 99.4 | 17.9% (inactive) | 95 | -0.387 (inactive) | 2.5e-05 (inactive) | 0.00709 (inactive) | 7.35% (inactive) | 14.4% (inactive) |
